From PubChem BioAssay (NCATS)
Results filed as inconclusive are left out. The source made the active and inactive calls. Unless noted, calls come from the whole dose curve; as a rule, active = well fitted curve in the direction sought with a large enough effect; inconclusive = small, poorly fitted or top-dose-only effect, or another doubt; inactive = no such curve, though single readings can be large; an effect the other way counts as inactive or inconclusive.

Experiments:
[1] = target: Mitogen-activated protein kinase 10 (Mus musculus) (UniProt Q61831); test: JNK3 AlphaScreen Assay (AID 530; active = well fitted curve in either direction with a large enough effect, not every such curve was filed as active;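 note: kinase came from lysate of stimulated human HepG2 cells; signal reports phosphorylation of biotinylated GST-cJun 1-79 at Ser73 with 10 µM ATP; % is set by controls: 0 for no effect and ±100 for the full control effect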)
Outline: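 Compound titrations were preincubated 15 minutes at room temperature with substrate, antibody and pre-activated JNK3-containing HepG2 lysate. Reactions were started with 10 uM ATP and stopped with EDTA-containing bead buffer for AlphaScreen detection.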

[2] = Cell Viability - N2a (AID 540); settings: N2a mouse neuroblastoma cell viability; activity change, negative = cytotoxicity: at 92.2 µM (top of the series);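 note: cells exposed to compound for 40 h at 37 °C; plate controls were DMSO alone for no effect and tamoxifen control for full effect; nearly all actives have a fitted effect of over 45% in size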
Outline: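 Luminescent ATP signal (CellTiter-Glo, 20 min at room temperature) served as the viability read-out after N2a cells were treated with compounds for 40 hours at 37 °C. Concentration-response data were fitted to the Hill equation for AC50.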

[3] = Cell Viability - HUV-EC-C (AID 542); note: % is set by controls: 0 for no effect and ±100 for the full control effect; nearly all actives have a fitted effect of over 35% in size
Outline: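 qHTS cytotoxicity: HUV-EC-C, 1000 cells/well, 5 hr settle, compound 40 hr 37 °C, CellTiter-Glo, luminescence. AC50 via Hill equation.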

[4] = Cell Viability - Renal Proximal Tubule (AID 545); settings: renal proximal tubule cells viability, primary cells of rat origin; activity change, negative = cytotoxicity: at 91.7 µM (top of the series); note: nearly all actives have a fitted effect of over 40% in size
Outline: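 Rat kidney proximal tubule cells, freshly isolated; 1000 cells/well, 5 hr settle, compound 40 hr 37 °C. CellTiter-Glo 20 min RT, luminescence read. AC50 by standard Hill fit.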

[5] = Cellular Toxicity (caspase-3) HepG2 (AID 654);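 note: cells exposed to compound for 16 hours before reading; 0% = DMSO alone and 100% = caspase signal from 100 µM tamoxifen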
Outline: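 Cells plated 5 hr at 37 °C, compound added, incubated 16 hr at 37 °C. Caspase-Glo 3/7 reagent followed, 20 min at room temperature, then luminescence read. Activation scored as signal increase; AC50 from Hill fit.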

[6] = Cellular Toxicity (caspase-3) Jurkat (AID 655);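 note: cells exposed to compound for 16 h at 37 °C before reading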
Outline: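 Luminescent caspase-3/7 readout (aminoluciferin substrate cleavage) in human T-cell leukemia Jurkat cells after 16 hr compound exposure. Concentration-response normalized to DMSO and 100 uM tamoxifen; AC50 by standard Hill equation.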

[7] = Cellular Toxicity (caspase-3) HUV-EC-C (AID 656)
Outline: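 Luminescent caspase-3/7 activation (aminoluciferin substrate cleavage) in HUV-EC-C cells after 16 hr compound exposure, 37°C. Signal normalized to DMSO basal and 100 uM tamoxifen as 100%; AC50 from concentration-response fitted with the Hill equation.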

[8] = Cellular Toxicity (caspase-3) SHSY5Y (AID 657);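 note: cells exposed to compound for 16 hours at 37 °C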
Outline: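 Luminescent caspase-3/7 readout (aminoluciferin release) in SH-SY5Y cells after 16 h compound exposure in complete medium. Activity scaled between DMSO basal and 10 uM staurosporine as 100%; concentration-response fitted to Hill equation for AC50.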

[9] = Cellular Toxicity (caspase-3) BJ (AID 658);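 note: 0% = DMSO basal and 100% = 10 µM staurosporine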
Outline: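 Readout: Caspase-Glo 3/7 luminescence increase in BJ cells after 16 hr treatment at 37 °C. Staurosporine and tamoxifen served as positive controls; AC50 values came from Hill modelling of data normalized to DMSO and 10 uM staurosporine.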

[10] = Cellular Toxicity (caspase-3) MRC-5 (AID 659);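 note: 0% = DMSO basal and 100% = 10 µM staurosporine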
Outline: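 Concentration-dependent caspase 3/7 activation is measured in human normal lung fibroblasts (MRC-5) following 16-hour treatment. AC50 values come from standard Hill-equation modeling of luminescence normalized to DMSO and 10 uM staurosporine.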

[11] = Cellular Toxicity (caspase-3) Mesangial (AID 660); settings: Potency: caspase-3 activation;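 note: combined caspase 3 and 7 activity read by Caspase-Glo luminescence; cells exposed to compound for 16 h before the caspase read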
Outline: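 Mesangial cells, 1000/well, 5 h settle at 37 °C; compound 16 h, 37 °C; Caspase-Glo 3/7 reagent 20 min RT; luminescence. Norm.: DMSO = 0%, tamoxifen 100 uM = 100%. AC50, Hill fit.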

[12] = Cellular Toxicity (caspase-3) SK-N-SH (AID 661);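 note: 0% = DMSO basal and 100% = 10 µM staurosporine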
Outline: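 Human neuroblastoma SK-N-SH, 1500 cells/well, 5 hr pre-incubation, then compound 16 hr, 37 °C. Caspase-Glo 3/7 reagent, 1 hr RT, luminescence. Norm. to DMSO/10 uM staurosporine; Hill-fit AC50.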

[13] = Cellular Toxicity (caspase-3) H-4-II-E (AID 663); settings: H-4-II-E rat hepatoma, scaled: DMSO 0%, 100 µM tamoxifen 100%; at 92.2 µM (top of the series);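 note: cells exposed to compound for 16 hr before readout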
Outline: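 Apoptosis induction is scored as increased luminescence from caspase 3/7 substrate cleavage in rat hepatoma H-4-II-E cells exposed to compound for 16 hr. Activity is scaled between DMSO and 100 uM tamoxifen.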

[14] = Cellular Toxicity (caspase-3) Hek293 (AID 664); settings: HEK293 caspase-3 activation, DMSO = 0%, 100 µM tamoxifen = 100%; at 92.2 µM (top of the series);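 note: cells exposed to compound for 16 h at 37 °C before readout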
Outline: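 Cells plated, 5 hr at 37 °C; compounds added; 16 hr at 37 °C; Caspase-Glo 3/7 reagent, 20 min RT; luminescence read. Activation expressed relative to DMSO and 100 uM tamoxifen, AC50 by Hill model.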

[15] = Cell Viability - H-4-II-E (AID 543); note: % is set by controls: 0 for no effect and ±100 for the full control effect; nearly all actives have a fitted effect of over 35% in size
Outline: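 Luminescent ATP signal (CellTiter-Glo) served as the viability read-out, with cytotoxicity seen as a concentration-dependent ATP drop. Cells were treated for 40 hours in complete medium. AC50 values derive from Hill-equation modelling.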

[16] = Cell Viability - SH-SY5Y (AID 544); settings: SH-SY5Y neuroblastoma cell viability; viability change, negative = cytotoxic: at 92.2 µM (top of the series); note: nearly all actives have a fitted effect of over 55% in size
Outline: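 Luminescent ATP read-out (CellTiter-Glo) measures loss of viable SH-SY5Y neuroblastoma cells after 40 hr compound exposure at 37 °C. AC50 values derive from standard Hill modelling of qHTS concentration-response data.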

[17] = Cell Viability - Mesenchymal (AID 546); settings: mesenchymal cells viability, qHTS; activity change, negative = cytotoxicity: at 91.7 µM (top of the series);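 note: cells exposed to compound for 40 hours before reading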
Outline: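 AC50 values reflect the drop in intracellular ATP in a human kidney mesenchymal line derived from normal glomeruli. Treatment lasts 40 hr at 37 °C in complete medium, and the signal comes from CellTiter-Glo luminescence.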

[18] = target: Glucocorticoid receptor (Homo sapiens) (UniProt P04150); test: GR-GFP Redistribution (AID 450;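 active = compounds whose dose series gives a full or clear partial fitted curve of increased nuclear translocation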; note: potency is the fitted concentration of half-maximal effect); settings: U2OS GR-GFP nuclear translocation, laser cytometry, 2 h
Glucocorticoid receptor (Homo sapiens), sequence (P04150 whole entry, looked up): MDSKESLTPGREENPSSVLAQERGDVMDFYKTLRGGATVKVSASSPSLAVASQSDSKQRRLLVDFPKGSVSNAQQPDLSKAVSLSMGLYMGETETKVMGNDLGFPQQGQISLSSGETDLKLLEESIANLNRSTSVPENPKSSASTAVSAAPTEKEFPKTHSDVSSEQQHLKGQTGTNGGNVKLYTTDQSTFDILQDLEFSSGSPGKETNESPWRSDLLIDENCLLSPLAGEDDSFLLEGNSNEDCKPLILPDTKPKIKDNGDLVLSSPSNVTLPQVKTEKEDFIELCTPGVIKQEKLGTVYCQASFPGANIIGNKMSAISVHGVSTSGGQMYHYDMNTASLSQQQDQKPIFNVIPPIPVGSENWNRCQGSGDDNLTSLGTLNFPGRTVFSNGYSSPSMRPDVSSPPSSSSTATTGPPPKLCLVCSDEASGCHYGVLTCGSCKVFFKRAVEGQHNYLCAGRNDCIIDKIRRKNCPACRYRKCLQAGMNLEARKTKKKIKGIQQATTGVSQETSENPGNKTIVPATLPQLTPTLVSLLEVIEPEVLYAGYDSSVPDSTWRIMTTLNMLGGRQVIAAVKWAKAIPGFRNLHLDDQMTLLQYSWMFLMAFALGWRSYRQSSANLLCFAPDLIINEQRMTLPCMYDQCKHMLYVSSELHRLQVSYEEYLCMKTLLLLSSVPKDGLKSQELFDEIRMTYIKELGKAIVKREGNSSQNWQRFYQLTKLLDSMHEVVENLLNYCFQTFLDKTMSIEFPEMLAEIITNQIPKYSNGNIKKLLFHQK

[19] = target: 3',5'-cyclic-AMP phosphodiesterase 4B (Homo sapiens) (UniProt Q07343); test: qHTS Assay for Inhibitors of PDE-IV (AID 607; active = well fitted activation curve with a large enough effect in the main read-out, with a control signal flat, not every such curve was filed as active; note: % of control where 0% means no effect)
3',5'-cyclic-AMP phosphodiesterase 4B (Homo sapiens), sequence (Q07343 whole entry, looked up): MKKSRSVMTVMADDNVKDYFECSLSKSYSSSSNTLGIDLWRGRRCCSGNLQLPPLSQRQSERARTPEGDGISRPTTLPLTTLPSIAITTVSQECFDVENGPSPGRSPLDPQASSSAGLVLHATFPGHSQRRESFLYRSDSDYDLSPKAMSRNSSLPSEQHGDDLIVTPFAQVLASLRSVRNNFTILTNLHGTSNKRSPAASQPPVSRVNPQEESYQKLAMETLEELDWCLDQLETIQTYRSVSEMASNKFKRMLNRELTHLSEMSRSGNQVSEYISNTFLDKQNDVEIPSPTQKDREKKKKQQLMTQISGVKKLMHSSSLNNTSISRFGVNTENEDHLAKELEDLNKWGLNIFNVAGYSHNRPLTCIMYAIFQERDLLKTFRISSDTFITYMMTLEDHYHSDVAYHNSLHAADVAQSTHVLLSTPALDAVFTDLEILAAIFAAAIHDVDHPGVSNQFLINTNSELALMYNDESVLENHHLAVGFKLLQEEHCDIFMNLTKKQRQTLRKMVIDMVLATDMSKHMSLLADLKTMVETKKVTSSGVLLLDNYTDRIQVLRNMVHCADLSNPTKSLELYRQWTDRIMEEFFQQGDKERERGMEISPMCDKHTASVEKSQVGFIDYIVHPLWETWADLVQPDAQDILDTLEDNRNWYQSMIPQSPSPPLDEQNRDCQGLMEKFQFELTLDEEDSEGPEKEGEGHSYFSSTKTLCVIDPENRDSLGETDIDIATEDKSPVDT
Outline: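 The readout is membrane depolarisation from a cAMP-sensing CNG channel, detected with a potential dye at ex 535/em 590. Cells were HEK293-derived (endogenous PDE-IV) at 1000 cells/well, titrated up to 22.9 uM final.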

O=C(O)c1cc(O)c(O)c(O)c1
inactive: Potency [1] | Potency [2] | Potency [3] | activity change, negative = cytotoxicity [4] -19.1% | Potency [5] | Potency [6] | outcome [7] | outcome [8] | outcome [9] | outcome [10] | Potency [11] | Potency [12] | caspase-3 activation [13] -0.904% | caspase-3 activation [14] -9.64%

CN1CCC[C@H]1c1cccnc1
inactive: Potency [1] | Potency [2] | Potency [3] | Potency [15] | Potency [16] | activity change, negative = cytotoxicity [4] 3.04% | Potency [17] | Potency [5] | Potency [6] | outcome [7] | outcome [8] | outcome [9] | outcome [10] | Potency [11] | Potency [12] | caspase-3 activation [13] -0.172% | caspase-3 activation [14] 1.08%

O=C(Nc1cccc(C(=O)Nc2ccc(S(=O)(=O)O)c3cc(S(=O)(=O)O)cc(S(=O)(=O)O)c23)c1)Nc1cccc(C(=O)Nc2ccc(S(=O)(=O)O)c3cc(S(=O)(=O)O)cc(S(=O)(=O)O)c23)c1
inactive: Potency [18] > 46 µM | outcome [19]

CN(C)CCC(c1ccc(Cl)cc1)c1ccccn1 (configuration not stated)
inactive: Potency [1] | Potency [2] | Potency [3] | Potency [15] | Potency [16] | activity change, negative = cytotoxicity [4] -6.06% | Potency [17] | Potency [5] | Potency [6] | outcome [7] | outcome [8] | outcome [9] | outcome [10] | Potency [11] | Potency [12] | caspase-3 activation [13] 1.63% | caspase-3 activation [14] 1.34%

Cc1ccc(C(=O)c2ccc(CC(=O)O)n2C)cc1
inactive: Potency [1] | outcome [19]

Nc1nc2ccc([N+](=O)[O-])cc2s1
inactive: Potency [1] | Potency [3] | Potency [17] | Potency [5] | Potency [6] | outcome [7] | outcome [8] | outcome [9] | outcome [10] | Potency [11] | Potency [12] | caspase-3 activation [13] -1.1% | caspase-3 activation [14] -4.39%

NCCCCCCCCCCN
inactive: Potency [18] > 46 µM | outcome [19]

NO
inactive: Potency [1] | outcome [19]

CCCCN1CCC(n2c(=O)[nH]c3ccccc32)CC1
inactive: Potency [18] > 46 µM | outcome [19]

c1ccc2sc(SSc3nc4ccccc4s3)nc2c1
inactive: Potency [1] | Potency [2] | Potency [3] | Potency [15] | Potency [16] | activity change, negative = cytotoxicity [4] -1.46% | Potency [17] | Potency [5] | Potency [6] | outcome [7] | outcome [8] | outcome [9] | outcome [10] | Potency [11] | Potency [12] | caspase-3 activation [13] -0.551% | caspase-3 activation [14] 2.01%

COc1cc(CNC(=O)CCCC/C=C/C(C)C)ccc1O
inactive: Potency [1] | Potency [2] | Potency [15] | activity change, negative = cytotoxicity [4] -16.6% | Potency [17] | Potency [5] | Potency [6] | outcome [7] | outcome [8] | outcome [9] | outcome [10] | Potency [11] | Potency [12] | caspase-3 activation [13] 1.09% | caspase-3 activation [14] 0.218%

O=C(c1cc(O)c(O)c([N+](=O)[O-])c1)c1ccccc1F
inactive: Potency [18] > 46 µM | outcome [19]

Cc1cc(NC(=O)Nc2ccc3c(ccn3C)c2)sn1
inactive: Potency [18] > 46 µM | outcome [19]

Nc1ccc(O)c([N+](=O)[O-])c1
inactive: Potency [1] | Potency [3] | Potency [15] | activity change, negative = cytotoxicity [4] 0.95% | Potency [17] | Potency [5] | Potency [6] | outcome [7] | outcome [8] | outcome [9] | outcome [10] | Potency [11] | Potency [12] | caspase-3 activation [13] 4.05% | caspase-3 activation [14] 0.408%

N.N.O=C(O)C1(C(=O)O)CCC1.[Pt]
inactive: Potency [1] | outcome [19]

O=C(O)/C=C\C(=O)O
inactive: Potency [1] | Potency [2] | Potency [3] | Potency [15] | Potency [16] | activity change, negative = cytotoxicity [4] -6.17% | Potency [17] | Potency [5] | Potency [6] | outcome [7] | outcome [8] | outcome [9] | outcome [10] | Potency [11] | Potency [12] | caspase-3 activation [13] 0.648% | caspase-3 activation [14] -1.35%

COc1ccccc1N1CCN(CCCCNS(=O)(=O)c2cccc3c(N(C)C)cccc23)CC1
inactive: Potency [18] > 46 µM | outcome [19]

O=c1cc(-c2ccccc2)oc2ccccc12
inactive: Potency [1] | Potency [2] | Potency [3] | Potency [16] | Potency [5] | Potency [6] | outcome [7] | outcome [8] | outcome [9] | outcome [10] | Potency [11] | Potency [12] | caspase-3 activation [13] -0.716% | caspase-3 activation [14] -5.01%
